Source: PubChem BioAssay
In the library only some 1.6% were active in any assay of this set; here they are far more common.
PREPL inh: human PREPL enzyme inhibition; inhibition, % at 5.96 µM; recombinant PREPL, fluorescence polarization activity-based probe; Q4J6C6; 0.68% of 320,000 active; in the data active = inhibition above about 43%;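 also: 0% = enzyme with DMSO and 100% = wells lacking enzyme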
PME-1 primary: blocks human protein phosphatase methylesterase 1; AID 2130; 0.53% of 320,000 active; recombinant PME-1, FP-Rh probe fluorescence polarization; inhibition, % at 5.9 µM;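 active = inhibition above the campaign mean of all compounds plus 3 SD, cut at about 26% in these data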;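 also: competitive labeling of PME-1 active site by serine hydrolase directed probe; 0% = PME-1 with DMSO and 100% = wells lacking PME-1 enzyme; inhibitors block probe labeling so polarization falls and inhibition rises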
MEX-5 binding: C. elegans MEX-5 TCR-2 RNA binding activity; Q9XUB2; MEX-5/FITC-TCR2 RNA binding, fluorescence polarization; stronger effect = lower value; activity score (negative = inhibition of binding), % at 10 µM; 0.38% of 300,000 active; AID 1832;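 active = inhibition past about -25% in most replicates, and total fluorescence under double the plate's negative control median, limit read from the data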;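 also: 0% = DMSO and -100% = 5 µM competing unlabeled TCR2 RNA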
Target sequence (Q9XUB2 whole entry, looked up): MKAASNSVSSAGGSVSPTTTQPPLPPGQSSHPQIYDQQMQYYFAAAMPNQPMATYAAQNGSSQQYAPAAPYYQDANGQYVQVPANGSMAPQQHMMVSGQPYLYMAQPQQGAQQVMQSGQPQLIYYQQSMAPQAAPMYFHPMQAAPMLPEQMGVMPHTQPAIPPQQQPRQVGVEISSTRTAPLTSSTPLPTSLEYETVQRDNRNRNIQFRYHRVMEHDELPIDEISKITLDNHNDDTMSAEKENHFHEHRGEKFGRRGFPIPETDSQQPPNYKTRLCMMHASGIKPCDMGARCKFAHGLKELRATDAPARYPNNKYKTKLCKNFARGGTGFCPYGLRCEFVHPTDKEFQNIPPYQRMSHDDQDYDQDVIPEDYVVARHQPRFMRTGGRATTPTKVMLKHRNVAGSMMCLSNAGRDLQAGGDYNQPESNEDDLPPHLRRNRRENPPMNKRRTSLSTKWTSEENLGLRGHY
Fam108B inh: blocks mouse Fam108B hydrolase in RBBP9 counter-screen | inhibition, % at 9.51 µM | recombinant Fam108B, FP-Rh probe fluorescence polarization | 0.33% of 300,000 active;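 active = inhibition above the screen mean inhibition plus 3 SD, computed separately per campaign, cut at about 18% in these data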;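 also: inhibitors lower polarization as less probe binds the enzyme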
LYPLA1 counter: counter-screen for PME1 inhibitors: inhibitors of human LYPLA1 | O75608 | recombinant LYPLA1, FP-Rh probe fluorescence polarization | inhibition, % at 5.9 µM | 0.16% of 320,000 active | AID 2174;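 active = inhibition above the mean of all tested compounds plus 3 SD, set per campaign, cut at about 14% in these data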;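 also: inhibitors block serine hydrolase probe labeling of LYPLA1 so polarization falls; 0% = enzyme with DMSO and 100% = wells lacking LYPLA1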
LYPLA2 inh: counter-screen for PME1 inhibitors: inhibitors of human LYPLA2 | O95372 | recombinant LYPLA2, FP-Rh probe fluorescence polarization | inhibition, % at 5.9 µM | 0.38% of 320,000 active;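 active = inhibition above the screen-wide mean plus 3 SD, limit set per campaign, cut at about 26% in these data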;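 also: 0% = LYPLA2 with DMSO and 100% = wells lacking LYPLA2 enzyme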
* marks the source's active call; other numbers are inactive results; nt = not tested or not shown; ! = a repeat was not active.

SMILES	PREPL inh	PME-1 primary	MEX-5 binding	Fam108B inh	LYPLA1 counter	LYPLA2 inh
COc1ccc(C=O)cc1	4	2	nt	nt	1	-1
CN1/C(=C\C=C\C2=[N+](C)c3ccc4ccccc4c3C2(C)C)C(C)(C)c2ccccc21	-233	179*	nt	-225	-121	-329
Cc1ccccc1-n1c(O)c(/C=N/NC(=O)c2ccccc2O)c(=O)[nH]c1=S	15	-7	-29*	0	-1	-9
Cc1cc(Br)c(NC(=O)CN2CC=C(c3ccccc3)CC2)c(Br)c1	-8	31*	2	0	-1	-5
CCCCC(=O)N/N=C/c1c(O)n(Cc2ccc(F)cc2)c(=O)[nH]c1=O	-3	10	5	1	-4	1
CN1C(=O)/C(=C/C=C/c2ccco2)C(=O)NC1=S	-3	-20	-80*	-1	-9	-12
Cc1cccc(OP(N)(=O)Oc2cccc(C)c2)c1	3	8	-2	1	1	4
CC[C@@H](CO)NC(=O)[C@@H]1C=C2c3cccc4c3c(cn4C)C[C@H]2N(C)C1	54*!	5	-31*	3	6	10
COc1ccc2[nH]cc(CCN)c2c1	14	-8	nt	-4	0	6
COc1cc(/C=C/c2nc3ccccc3c(=O)n2-c2ccc(O)cc2)ccc1O	3	26	-1	7	-8	-1
CN1C(=O)C(=Cc2cn(CC(=O)N3CCCCC3)c3ccccc23)C(=O)N(C)C1=O	-5	-9	-36*	2	3	-4
Cc1ccccc1NP(=O)(Oc1ccccc1F)Oc1ccccc1F	1	39*	0	0	-4	-2
COC(=O)C1=C(c2ccc(C(C)=O)cc2)C[C@@H]2CC[C@H]1N2C(=O)NCCCOC(C)C	10	-4	nt	nt	3	8
CCOC(=O)[C@]1(C#N)[C@@H]2C=CC(C(C)=O)=CN2[C@@H](C(N)=O)[C@@H]1c1ccsc1	17	-5	-53*	12	-1	-2
COc1ccccc1-n1c(O)c(/C=C2\C=Nc3ccccc32)c(=O)[nH]c1=O	4	-3	-35*	1	-1	-5
Cc1nonc1OCCNCCNc1ccc([N+](=O)[O-])c2cccnc12	-4	-1	-27*	0	1	7
O=C(N/N=C/c1c(O)n(C2CC2)c(=S)[nH]c1=O)c1ccccc1O	4	6	-60*	8	4	9
CCN(CC)S(=O)(=O)c1cc(NC(=O)C(C)N2CC=C(c3ccccc3)CC2)ccc1C (stereo not drawn)	15	47*	0	-13	-6	-13
COC(=O)C1=C(c2cccc(OC)c2OC)C[C@@H]2CC[C@H]1N2C(=O)NCC1CC1	0	-3	-3	2	4	0
Cc1oc(-c2ccccc2)nc1CN1C(=O)CN=C(c2ccccc2)c2ccccc21	30	32*	0	1	4	-3
CCc1ccc(N2C(=O)NC(=O)/C(=C\c3cccn3CCOc3ccc(C(C)C)cc3)C2=O)cc1	-10	-4	-36*	-2	-2	3
O=C(O)Cn1cc(C=C2C(=O)NC(=O)NC2=O)c2ccccc21	6	1	3	5	-3	-2
CCOP(=O)(OCC)C(NC(=O)c1cccc2ccccc12)C(Cl)(Cl)Cl (stereo not drawn)	15	4	0	2	1	9
C=CCn1cc(C=C2C(=O)NC(=O)NC2=O)c2ccccc21	1	-6	-37*	-2	-2	-6
COc1ccc(-n2c(/C=C/c3ccc(O)c(O)c3)nc3ccccc3c2=O)cc1	33	34*	17	9	-13	-13
SMILES	PREPL inh	PME-1 primary	MEX-5 binding	Fam108B inh	LYPLA1 counter	LYPLA2 inh
O=C1NCCN2CCCC12 (stereo not drawn)	3	-4	nt	-2	1	30*
CCCCCCn1c(O)c(C=Nc2ccccc2N2CCOCC2)c(=O)[nH]c1=S	5	-5	-31*	1	2	-2
CN1CCN(c2ccc([N+](=O)[O-])c3no[n+]([O-])c23)CC1	-12	-28	-60*	-22	-16	-29
CC(=O)O[C@H]1[C@H]2O[C@]23[C@@H]2CC[C@]4(O)C[C@@H](O)CC[C@]4(C)C2CC[C@]3(C)[C@H]1c1ccc(=O)oc1 (stereo partly drawn)	1	2	nt	nt	0	0
CSc1ccccc1C(=O)C1CCCN(Cc2ccncc2)C1 (stereo not drawn)	8	0	-2	0	3	8
COc1ccc(C(O)P(=O)(Oc2ccccc2)Oc2ccccc2)cc1 (stereo not drawn)	13	38*	-1	3	2	-6
O=[N+]([O-])c1cnc[nH]1	9	-5	3	-1	-2	7
C=CCC1(CN2CCCC2=O)C(=O)NC(=O)NC1=O	-4	-1	-2	0	1	-4
COc1cc(O)c(C(=O)O)c(-c2cc(O)c(O)cc2C)c1	9	-2	-62*	5	3	5
O=P(Oc1ccccc1)(Oc1ccccc1)C(O)c1ccc(Cl)cc1 (stereo not drawn)	3	47*	1	1	1	4
CCCCCCn1c(O)c(C=NCCN2CCOCC2)c(=O)[nH]c1=O	-4	3	1	1	4	4
O=C(NC(C(Cl)Cl)N1CCOCC1)c1ccccc1 (stereo not drawn)	-5	0	1	0	0	-2
CN1CC=C2C(C#N)=C(N)C(C#N)(C#N)C(c3ccncc3)C2C1 (stereo not drawn)	25	8	-47*	6	10	14
O=S(=O)(c1ccccc1)N1CCN2CCCC2C1 (stereo not drawn)	-4	-8	2	0	1	3
CCC(CO)NC(=O)C1C=C2c3cccc4[nH]cc(c34)CC2N(C)C1 (stereo not drawn)	31	1	-15	1	-2	-8
Cc1ccc(N2C(=O)NC(=O)/C(=C\c3cc(C)n(-c4ccc(C(=O)O)cc4)c3C)C2=O)cc1	-1	-2	-35*	-1	-4	-6
Cc1ccc(CN2C(=O)CN=C(c3ccccc3)c3ccccc32)cc1	13	1	0	1	-2	3
CC1CCC(C(C)C)C(OC(=O)Cn2c(COc3ccccc3)[n+](C)c3ccccc32)C1 (stereo not drawn)	22	9	2	7	3	2
COC(=O)C1=C(c2cccc(OC)c2OC)C[C@@H]2CC[C@H]1N2C(=O)NCCNC(C)=O	-4	5	0	0	-2	-2
Brc1ccc(Oc2cc(Br)c(Br)cc2Br)c(Br)c1	15	-9	nt	nt	-2	-6
Cc1cccc(-n2c(O)c(/C=N/Nc3nc4c(c(=O)n(C)c(=O)n4C)n3C)c(=O)[nH]c2=S)c1	6	-3	-47*	2	6	-3
